Source: PubChem BioAssay (National Center for Advancing Translational Sciences (NCATS))
Eya2 phos inh: qHTS Assay for Inhibitors of the Phosphatase Activity of Eya2 | recombinant Eya2, OMFP fluorescence dephosphorylation (OMFP is methylfluorescein phosphate) | Potency, µM (highest dose often 76.9 µM), actives largely listed as inhibitors | 0.006% of 330,000 active
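Eya2 (0.2 uM) preincubated 10 min at ambient with compound, then OMFP substrate added at 50 uM; 10 min reaction in 50 mM HEPES pH 7.5, 50 mM NaCl, 5 uM MgCl2, 0.05% BSA, 1 mM DTT. Fluorescence read at Ex 485/Em 525 nm.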
GALK inhibitor: qHTS Assay for Inhibitors of Human Galactokinase (GALK). P51570. Purified GALK, Kinase-Glo residual ATP luminescence. Potency, µM (titrated, usually from 57.5 µM), actives largely listed as inhibitors. 0.007% of 270,000 active. AID 1868, 2009
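Human GALK (5 nM) with 35 uM ATP and 100 uM galactose in 20 mM HEPES pH 8.0, 5 mM MgCl2, 60 mM NaCl, 1 mM DTT, 0.01% BSA. After 1 h at room temperature, leftover ATP was read by Kinase-Glo Plus luminescence.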
D1 PAM: Potentiators of Human D1 Dopamine Receptor: qHTS | D(1A) dopamine receptor (Homo sapiens), P21728 | HEK293 TREx D1 cells, calcium flux, dopamine EC20 potentiation | potentiation, % at 10 µM | 0.036% of 360,000 active; in the data active = potentiation above about 30%
Target sequence (P21728 whole entry, looked up): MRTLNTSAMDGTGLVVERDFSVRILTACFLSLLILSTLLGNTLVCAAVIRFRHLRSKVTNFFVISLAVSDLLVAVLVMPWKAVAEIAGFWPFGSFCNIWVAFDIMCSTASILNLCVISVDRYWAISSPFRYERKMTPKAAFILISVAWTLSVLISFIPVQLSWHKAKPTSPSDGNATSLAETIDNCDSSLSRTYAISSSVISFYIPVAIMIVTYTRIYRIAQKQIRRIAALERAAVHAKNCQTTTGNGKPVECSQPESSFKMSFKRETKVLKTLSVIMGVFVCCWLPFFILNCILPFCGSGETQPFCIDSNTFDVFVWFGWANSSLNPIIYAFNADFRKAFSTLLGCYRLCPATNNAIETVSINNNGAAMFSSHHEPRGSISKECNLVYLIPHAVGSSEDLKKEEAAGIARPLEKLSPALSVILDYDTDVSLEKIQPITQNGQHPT
D1 ag: Allosteric Agonists of the Human D1 Dopamine Receptor: qHTS | activation, % at 2 µM | D(1A) dopamine receptor (Homo sapiens), P21728 | HEK293 T-REx D1 cells, calcium flux, agonist mode | 1% of 360,000 active | AID 504660, 2011; in the data active = activation above about 30%
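Agonism was scored from calcium flux recorded over 180 s (1 read/s) after pintool compound addition, following a 10-cycle baseline. Cells were inducible force-coupled HEK293 TREx D1, plated overnight at 30 C and loaded with no-wash calcium dye.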
D1 antag: Antagonist of Human D 1 Dopamine Receptor: qHTS | HEK293 TREx D1 cells, calcium flux, dopamine EC80; stronger effect = lower value | activity change, negative = inhibition, % at 10 µM | 3.2% of 360,000 active; in the data active = activity change below about -30%
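Tetracycline-induced HEK293 Trex D1 cells, force-coupled to calcium, dye-loaded; compounds added and read 180 s, then EC80 dopamine added and calcium flux tracked kinetically another 180 s.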
USP2a inh: qHTS Assay for Inhibitors of Ubiquitin-specific Protease USP2a Using CHOP2 as the Reporter. Ubiquitin carboxyl-terminal hydrolase 2 (Homo sapiens), O75604. USP2 core, Ub-CHOP2 coupled fluorogenic reporter, 485/531. Potency, µM (titrated, usually from 38.3 µM), hits mostly inhibitors. 0.01% of 330,000 active. AID 463254, 2010
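Cell-free coupled assay: 10nM USP2 core preincubated 30min RT with compound in Tris-HCl pH 8.0/CaCl2/CHAPS buffer, then 25nM Ub-CHOP2 and 25nM reporter substrate; fluorescence (Ex 485/Em 531) read after 60min RT, normalized to NEM inhibition, concentration-response curves fitted.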
Each line names hits and unclear results; the compound was inactive in the other large screens. In the library only some 3.9% were active in any assay of this set; here they are far more common. Unless noted, calls come from the whole dose curve; as a rule, active = well fitted inhibition curve with a large enough effect; inconclusive = small, poorly fitted or top-dose-only effect, or effect the other way; inactive = flat fitted curve, though single readings scatter.

CCC(C(=O)Nc1ccccc1C(=O)OC)n1c(C)c2cnn(-c3ccccc3)c(=O)c2c1C (configuration not stated)	none (no result: Eya2 phos inh, GALK inhibitor, USP2a inh)
CC1CCN(S(=O)(=O)c2ccc3nc(Nc4cccc(F)c4)ccc3c2)CC1	none (no result: Eya2 phos inh, GALK inhibitor, USP2a inh)
Cc1ccc(Cl)cc1NC(=O)CSc1nc2c(c(=O)[nH]1)CN(Cc1ccccc1)CC2	D1 antag -81 (no result: Eya2 phos inh, GALK inhibitor, USP2a inh)
O=C1C2C(C(=O)N1/N=C/c1cc([N+](=O)[O-])c(O)cc1O)C1C=CC2C12CC2 (configuration not stated)	none
COc1ccc(NC(=O)CC2CCCC2)cc1OC	D1 antag -46
O=C(O)Cc1ccc(NC(=O)COc2ccc3ccccc3c2)cc1	none
O=C(NCc1ccccc1)c1nc(S(=O)(=O)Cc2ccccc2)ncc1Cl	D1 antag -41
CC(C)CCOc1ccc(C(=O)NCC2OCCc3ccccc32)cc1 (configuration not stated)	none (no result: Eya2 phos inh, GALK inhibitor, USP2a inh)
O=c1oc2c(CN3CCOCC3)c(O)ccc2c2c1CCC2	none
Oc1ccc(N2CCN(Cc3c(-c4ccccc4)nc4ccccn34)CC2)cc1	none
O=C(CCCc1cccs1)N1CCN(S(=O)(=O)c2ccccc2Br)CC1	D1 antag -31
CC1CCCCN1C(=O)c1ccc(COc2ccc([N+](=O)[O-])cc2)o1 (configuration not stated)	D1 antag -36
COCc1cc(=O)[nH]c(/N=C(\N)Nc2ccc(C)cc2)n1	none
COC(=O)C1=C(C)N(Cc2ccccc2)C(=NCC2CC2)N[C@H]1c1ccccc1	none (no result: GALK inhibitor)
CCC(=O)Nc1cc(C)c(O)c(-c2nc3ncccc3o2)c1	none (no result: Eya2 phos inh, GALK inhibitor, USP2a inh)
Cc1ccc(/C=C/C(=O)Nc2ccc3nc(N4CCC(C)CC4)cc(C)c3c2)cc1	none (no result: Eya2 phos inh, GALK inhibitor, USP2a inh)
CCCN(C(=O)CCOc1ccc(C(C)(C)C)cc1)c1c(N)n(Cc2ccccc2)c(=O)[nH]c1=O	D1 antag -50 (no result: GALK inhibitor)
Cc1nc2c(cnn2-c2ccccc2)c(=O)[nH]1	D1 antag -38.2
O=[N+]([O-])c1cc(S(=O)(=O)N2CCCC2)ccc1OCc1ccccc1	none
CC(C)CCNC(=O)C1CCN(Cc2cccc(OCc3ccccc3)c2)CC1	D1 ag 42
Cc1nn(-c2nc3ccccc3s2)c(C)c1Oc1ccccc1O	D1 antag -60
COc1ccc(C(C)=O)cc1CN(c1ccccc1OC)S(=O)(=O)c1cccs1	D1 antag -94
CCCOc1ccc(C(=O)Nc2ccc(S(=O)(=O)N3CCN(C)CC3)cc2)cc1	D1 antag -72
Cc1[nH]c2ccc(F)cc2c1CCN(Cc1cccnc1)C(=S)Nc1ccc(F)cc1	D1 antag -37
Cn1c2cc(Br)sc2c2cnn(Cc3c(F)cccc3Cl)c(=O)c21	D1 antag -94 (no result: GALK inhibitor)
Cc1ccc(C)c(CSc2cn(CCNC(=O)c3cccs3)c3ccccc23)c1	none (no result: Eya2 phos inh, GALK inhibitor, USP2a inh)
